Source: PubChem (National Center for Advancing Translational Sciences (NCATS))
CRE-bla Fsk: Cell signaling CRE-BLA (Fsk stim) | CHO CRE-bla reporter (cAMP response element driving beta-lactamase), forskolin EC10, beta-lactamase ratio | Potency, µM (doses to about 38.2 µM), without a hit: at the highest dose activity change, negative = inhibition, most hits filed as activators | 71,000 compounds, 2.5% hits; active means well fitted activation curve with a large enough effect in the signal ratio, with a control signal flat, not every such curve was filed as active; inconclusive means small, poorly fitted or top-dose-only effect, or effect the other way, or a change in a side signal; the % refers to the signal ratio; further: % of control where 0% means no effect
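AC50 values, positive or negative, reflect shifts in EC10 NKH 477-induced CRE-bla reporter activity in CHO cells. Incubation lasted 3 h at 37 °C before CCF4 substrate (2 h, room temperature) and ratiometric 460/530 nm reading.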
ERK AVP block: qHTS Assay for Inhibitors of the ERK Signaling Pathway using a Homogeneous Screening Assay. HEK293-V1b, vasopressin-stimulated pERK AlphaScreen. 72,000 compounds, 0.99% hits. Potency, µM (top dose mostly 57.5 µM), for the others: top-dose activity, negative = inhibition, usual class: inhibitors. AID 995, 2007; further: on the % scale 0 is the no-effect control and ±100 the full control effect; nearly all actives have a fitted effect of over 55% in size
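Overnight-seeded V1b-HEK293 cells in 1% FBS got compound, then vasopressin (25 nM final, 5 min, 37C), then lysis buffer. AlphaScreen detection of phospho-ERK; activity normalized to basal and full-stimulation controls.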
Tau filament bind: qHTS Assay for Tau Filament Binding; Microtubule-associated protein tau (Homo sapiens), P10636; Potency, µM (top dose mostly 57.1 µM), for the others: at the top dose activity change, negative = inhibition; recombinant tau filaments, thioflavin S fluorescence, 15 h; filaments grown with octadecylsulfate alongside compound; 71,000 compounds, 2% hits;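 further: on the % scale 0 is the no-effect control and ±100 the full control effect; actives lower thioflavin S fluorescence by blocking filaments or displacing dye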
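His-tagged recombinant human tau (exons 2, 3 and 10 included), 1 uM, was induced to fibrillize by 30 uM sodium octadecylsulfate with compound present. After 15 h at 37 C, thioflavine S fluorescence (ex 450, em 510 nm) was read.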
TSHR ag: qHTS Assay for Agonists of the Thyroid Stimulating Hormone Receptor | Thyrotropin receptor (Homo sapiens), P16473 | HEK293-CNG-TSHR cells (CNG channel as cAMP sensor), membrane potential dye, cAMP | Potency, µM (highest dose often 57.1 µM), without a hit: at the top dose activation, usual class: activators | 73,000 compounds, 0.48% hits | AID 926, 2007; active means well fitted activation curve with a large enough effect in the main read-out, with a control signal flat, not every such curve was filed as active; inconclusive means small, poorly fitted or top-dose-only effect, or a change in a side signal; inactive means no such curve, though single readings can be large or run the other way; % of control where 0% means no effect;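 further: the control signal comes from parental cells without the receptor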
Target sequence (P16473 whole entry, looked up): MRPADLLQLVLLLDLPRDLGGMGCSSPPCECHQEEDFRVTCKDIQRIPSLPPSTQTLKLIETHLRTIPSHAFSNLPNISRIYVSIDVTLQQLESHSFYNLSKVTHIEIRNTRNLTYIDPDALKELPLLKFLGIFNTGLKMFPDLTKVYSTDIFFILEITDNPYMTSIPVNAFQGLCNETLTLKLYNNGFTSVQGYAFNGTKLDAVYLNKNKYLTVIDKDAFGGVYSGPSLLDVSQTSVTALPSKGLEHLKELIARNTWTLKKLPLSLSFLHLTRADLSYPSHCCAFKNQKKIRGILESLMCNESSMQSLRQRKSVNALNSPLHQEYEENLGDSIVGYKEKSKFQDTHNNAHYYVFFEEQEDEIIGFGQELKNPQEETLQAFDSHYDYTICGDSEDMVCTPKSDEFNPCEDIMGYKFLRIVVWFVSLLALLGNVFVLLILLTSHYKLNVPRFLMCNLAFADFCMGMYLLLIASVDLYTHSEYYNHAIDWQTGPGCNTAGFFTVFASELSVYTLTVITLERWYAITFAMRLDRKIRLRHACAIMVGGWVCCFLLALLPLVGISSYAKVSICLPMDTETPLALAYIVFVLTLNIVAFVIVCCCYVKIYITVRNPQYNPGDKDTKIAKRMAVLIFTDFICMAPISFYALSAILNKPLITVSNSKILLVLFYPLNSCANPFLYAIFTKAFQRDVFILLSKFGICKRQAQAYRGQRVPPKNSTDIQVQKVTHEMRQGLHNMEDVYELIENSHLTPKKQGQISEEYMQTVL
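cAMP rise detected as CNG-channel membrane depolarization by fluorescent dye (emission 590 nm), 30 min after compound, following 60 min dye loading containing 100 uM RO 20-1724 at room temperature. Cells: TSHR/CNG HEK 293, with parental CNG HEK 293 as control.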
HEK293 cAMP ctrl: qHTS Assay for Agonists of the Thyroid Stimulating Hormone Receptor: Activators of Intracellular cAMP Concentrations in Parental HEK 293. parental HEK293 CNG cAMP sensor, membrane potential fluorescence. 73,000 compounds, 2.5% hits. AID 938, 2007. Potency, µM (top dose mostly 57.1 µM), for the others: at the top dose activation, actives largely listed as activators; further: % of control where 0% means no effect; nearly all actives have a fitted effect of over 55% in size
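Parental HEK 293 cells stably expressing a cAMP-gated CNG channel were loaded with membrane potential dye containing 100 uM RO 20-1724 for 60 min. Compound added for 30 min; depolarization read as fluorescence intensity at 590 nm.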
An asterisk follows results filed as active; i = inactive; ? = inconclusive; · = no result given; [ ] = remark or other dose. A selection: hits, their analogues and other compounds. The true share with any hit is near 7.6%. Unless noted, the call rests on the fitted dose curve; in most records, active means well fitted curve in the direction sought with a large enough effect; inconclusive means small, poorly fitted or top-dose-only effect, or another doubt; inactive means no such curve, though single readings can be large; an effect the other way counts as inactive or inconclusive. Potency means the concentration at half of the fitted maximal effect.

SMILES | CRE-bla Fsk | ERK AVP block | Tau filament bind | TSHR ag | HEK293 cAMP ctrl
COCCn1c(=O)c(-c2cccs2)nc2cnc(Nc3ccccc3)nc21 | ? | -2% | 356% | -3% | 14%
COc1ccc(S(=O)(=O)N2CCCCCC2)cc1C(=O)OCc1c(C)noc1C | ? | -1% | 12% | 11% | 5%
O=c1oc2ccccc2c2nccnc12 | 0% | -16% | -14% | -3% | 0%
CCC12CCCN3CCC4(C(=C(C(=O)OC)C1)Nc1ccccc14)C32 (stereo not given) | -5% | -20% | 0% | ? | 25µM*
CCCCNc1nc(C)nc2c1nc(-c1ccccc1)n2CCCN(C)C | 1% | -1% | 25% | 22% | 28%
COc1ccc(OC)c(NC(=O)CSc2nc3c(c(=O)n(C)c(=O)n3C)n2C)c1 | 2µM* | 3% | 2% | 3% | -6%
CSc1nc(NCc2ccco2)c2c3c(sc2n1)CN(C)CC3 | 5% | -3% | 234% | ? | 25µM*
COc1cc2c(cc1OC)-c1cc(NC3CCCCCCC3)nc(=O)n1CC2 | 0.4µM* | ? | 20% | ? | ?
Cc1noc(C)c1C(=O)N1CCC2(CCCN(C(c3ccccc3)c3ccccc3)C2)CC1 | -7% | -19% | -14% | ? | ?
CCOC(=O)c1cc2c(=O)n3ccccc3nc2n(CCCOC)c1=NC(=O)C(C)(C)C | ? | 0% | 8% | · | 3%
c1ccc(C2=Nn3c(nnc3-c3ccncc3)SC2)cc1 | ? | -12% | -4% | 0% | -8%
O=C(Nc1ccc2nc(-c3ccco3)[nH]c2c1)c1cccs1 | 25% | -28% | 20µM* | 12% | 7%
Cc1cccc2cc(C#N)c(N3CCN(C)CC3)nc12 | 8% | 4% | 17% | ? | 16µM*
COc1ccc(NC(=O)N2CCC3(CC2)CCN(C(=O)c2ccco2)CC3)cc1 | -9% | -17% | 7% | -3% | -6%
CN1CCc2c(sc3c2C(=O)NC(c2cn(Cc4ccccc4)c4ccccc24)N3)C1 (stereo not given) | ? | 13µM* | ? | -21% | -4%
N#CCCn1c(=O)c(-c2ccc(Cl)cc2)nc2cnc(N3CCNCC3)nc21 | ? | 18% | 4µM* | -8% | -7%
CCC/C=C(\CCC)C(NC(=O)c1ccco1)c1ccc(C(=O)OC)cc1 (stereo not given) | 3% | 22% | -2% | ? | 25µM*
Cc1nc(NC2CCCCC2)c2nc(-c3ccccc3)n(CCCN3CCOCC3)c2n1 | 10µM* | -25% | 68% | ? | ?
Cc1ccc(C(=O)CSc2nnc(-c3ccco3)n2Cc2ccccc2)cc1 | 7% | -19% | 58% | ? | 13µM*
Cc1ccnc(SCC(=O)Nc2oc(-c3ccccc3)c(-c3ccccc3)c2C#N)n1 | 10µM* | -19% | 188% | ? | ?
CCC(CC)COC(=O)C(C#N)c1nc2ccccc2nc1N1CCOCC1 (stereo not given) | 2µM* | -21% | 3.2µM* | 21% | 30%
COC(=O)c1cc(=O)c(O)c2c(O)c(O)ccc2c1 | · | 4% | · | · | ·
Cc1nc(SCC(=O)Nc2ccc(F)cc2)c2oc3ccccc3c2n1 | 0.63µM* | -5% | 2% | ? | ?
CCC/C=C(\CCC)C(NS(=O)(=O)c1ccc(Cl)cc1)c1ccc(C(=O)OC)cc1 (stereo not given) | 4% | 52% | -6% | · | 22%
CC(=O)N1CC2(CC2)CC1c1ccccc1 (stereo not given) | 3.2µM* | 5% | 6% | -4% | 3%
SMILES | CRE-bla Fsk | ERK AVP block | Tau filament bind | TSHR ag | HEK293 cAMP ctrl
CCOc1ccc(Nc2cc(C)nc(-n3nc(C)cc3C)n2)cc1 | 13µM* | ? | 2% | ? | ?
COc1ccc(NC(=O)Cn2nnc(-c3ccccc3NC(=O)c3cccs3)n2)cc1 | ? | 3% | 56% | 25µM* | 2%
Cc1cc(=O)cc2oc3cc(N)c(-c4c(C)cc(O)cc4O)c(C)c3nc1-2 | · | -24% | · | · | ·
CCOC(OCC)P(=O)(O)CCCNCc1ccc(Cl)c(Cl)c1 | -5% | 21% | ? | -7% | 0%
Cc1cn([C@H]2C[C@H](O)[C@@H](COC(N)=O)O2)c(=O)[nH]c1=O | 5%[7.6 µM] | 2%[11.5 µM] | 0%[11.4 µM] | 10%[11.4 µM] | -3%[11.4 µM]
Cc1c(N=CC=Nc2c(C)n(C)n(-c3ccccc3)c2=O)c(=O)n(-c2ccccc2)n1C | ? | -11% | -4%[11.4 µM] | -7%[11.4 µM] | -2%[11.4 µM]
CCOc1ccc(C(=O)OCn2nnc3ccccc3c2=O)cc1OC | ? | 11% | 9% | -2%[11.4 µM] | 4%
COc1ccc(/C=C/N(CCc2ccc(OC)c(OC)c2)C(C)=O)cc1 | · | 0%[11.5 µM] | · | 3%[11.4 µM] | 15%[11.4 µM]
O=C(OCCN1C(=O)c2ccccc2C1=O)c1cc(=O)[nH]c2ccccc12 | ? | -5% | -26% | 6% | -1%
Cn1c2ccccc2c2c(C(=O)N3CCN(c4ccccc4)CC3)cn(C3CCCC3)c(=O)c21 | -2% | -6% | 8% | 29% | 2%
COc1ccc(-n2c(=O)c(C)nc3cnc(N4CCNCC4)nc32)cc1 | 13µM* | 3% | 93% | 7% | 25%
CC(C)=CCC/C(C)=C/CO/N=C1/C[C@@H](O)[C@@H](O)[C@@H]2[C@@H]3C(=O)N(c4cccc(Oc5ccccc5)c4)C(=O)[C@H]3CC[C@H]12 | · | -3%[11.5 µM] | · | -1%[11.4 µM] | 3%[11.4 µM]
c1ccc(OCCSc2nnnn2-c2ccccc2)cc1 | 13% | -1% | 1% | ? | 25µM*
COc1ccc2cc3cc(C(=O)NCCc4ccc(OC)c(OC)c4)oc3nc2c1 | 3.2µM* | 13% | i | 13% | 18%
Cc1nn(C)c(C)c1CN(C)C(=O)c1cc2nc(-c3ccco3)cc(C(F)(F)F)n2n1 | ? | 27% | 4% | ? | ?
COC(=O)NC(CC(C)=O)c1cccc(C(F)(F)F)c1 (stereo not given) | · | 17%[11.5 µM] | · | 3%[11.4 µM] | 0%[11.4 µM]
Cc1ccc(Cn2c(=N)c(C(=O)NCc3ccco3)cc3c(=O)n4ccccc4nc32)cc1 | ? | -16% | 3.2µM* | ? | -84%
